DT40 TDP1 CPT – growth inhibition of DT40 Tdp1-/-;hTDP1 cells with camptothecin (screen for TDP1 inhibitors) | Potency, µM (doses to about 46.2 µM), for inactives: top-dose activity change, negative = growth inhibition, usual class: inhibitors | chicken DT40 Tdp1-/-;hTDP1 cells + 20 nM CPT, ATP luminescence, 48 h | actives 12% (n = 420,000); also: potency is read from the fitted curve at half-maximal effect; nearly all actives have a fitted effect of over 55% in size
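Chicken DT40 Tdp1-/- cells complemented with human TDP1, 400 cells/well, exposed to compounds plus 20 nM camptothecin for at least 48 h at 37 C; viability read as ATP content by CellTiter-Glo luminescence.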
DT40 TDP1 no CPT – qHTS for Inhibitors of human tyrosyl-DNA phosphodiesterase 1 (TDP1): qHTS in cells in absence of CPT; DT40 Tdp1-/- hTDP1 cells, no CPT, ATP luminescence, 48 h; Potency, µM (doses to about 46.2 µM), without a hit: at the top dose activity change, negative = growth inhibition, hits mostly inhibitors; actives 15% (n = 420,000); AID 686978, 2013; also: potency is read from the fitted curve at half-maximal effect; nearly all actives have a fitted effect of over 55% in size
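Camptothecin absent (DMSO only). Human TDP1-complemented DT40 knockout cells, 400 cells/well, 37 °C for minimum 48 hr; ATP measured via CellTiter-Glo, 30 min dark incubation, luminescence.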
HT1080 IDH1KD tx – toxicity to HT-1080 IDH1 knockdown cells (counter line); HT-1080 IDH1 knockdown viability, ATP luminescence, 48 h; Potency, µM (doses to about 46.1 µM), without a hit: top-dose activity, negative = toxicity, hits mostly cytotoxic; actives 2% (n = 360,000); AID 686971;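 also: potency is read from the fitted curve at half-maximal effect; 0% = DMSO wells and -100% = cell-free medium wells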
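CellTiter-Glo luminescence after 48 h compound exposure at 37 degrees C of IDH1-knockdown HT-1080 cells in 5% FBS RPMI. %Activity scaled between DMSO wells and cell-free media wells, with curves fitted and assigned curve classes.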
IL1B secr inh – inhibitors of inflammasome signaling (IL-1 beta secretion). THP-1 LPS/ATP IL-1B secretion, AlphaLISA, 16 h; hits give low values. activity change, % at 57.5 µM. actives 4.7% (n = 360,000). AID 743279; in the data active = activity change below about -50%; inconclusive = mostly about -30% to -49%
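Secreted IL-1B measured by AlphaLISA bead assay after 16 h compound exposure of THP-1 cells; compounds (final up to 57.5 uM) added 1 h before LPS (250 ng/mL) and ATP (1.25 mM) stimulation; lower signal means less secretion.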
HT1080NT lethal – kills 2HG-producing HT-1080-NT fibrosarcoma cells | HT-1080-NT fibrosarcoma viability, CellTiter-Glo ATP luminescence, 48 h | Potency, µM (top dose mostly 46.1 µM), for inactives: top-dose activity, negative = less viability, hits mostly cytotoxic | actives 1.6% (n = 360,000) | AID 686970;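 also: NT is the 2HG producing partner of a matched IDH1 knockdown line; potency is read from the fitted curve at half-maximal effect; 0% = DMSO-treated cells and -100% = media-only wells without cells; nearly all actives have a fitted effect of over 55% in size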
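HT-1080-NT; 750 cells/well; 5% FBS RPMI; 48 h compound, 37 degrees C; CellTiter-Glo luminescence; curve fitting and curve-class assignment.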
uPA surface inh – inhibitors of cell surface uPA generation. cell surface uPA generation assay, qHTS. Potency, µM (highest dose often 38.3 µM), for inactives: at the highest dose activity change, negative = inhibition, most hits filed as inhibitors. actives 0.31% (n = 330,000). AID 540303; active = well fitted inhibition curve with a large enough effect; inconclusive = small, poorly fitted or top-dose-only effect; inactive = no such curve, though single readings can be large or run the other way; tested in mouse RAW 264.7 cells; also: potency is read from the fitted curve at half-maximal effect; nearly all actives have a fitted effect of over 55% in size
* marks the source's active call; other numbers are inactive results; i = inactive; ? = inconclusive; nt = not tested or not shown; ! = a repeat was not active; [ ] = another dose, or the depositor's remark. Rows were chosen to be rich in hits. Some 19% of all compounds tested hit in one or more screens of this group. Unless noted, calls follow the shape of the dose curve; as a rule, active = well fitted curve in the direction sought with a large enough effect; inconclusive = small, poorly fitted or top-dose-only effect, or another doubt; inactive = no such curve, though single readings can be large; an effect the other way counts as inactive or inconclusive. Unless noted, % is scaled to controls: 0 for no effect and ±100 for the full control effect.

SMILES	DT40 TDP1 CPT	DT40 TDP1 no CPT	HT1080 IDH1KD tx	IL1B secr inh	HT1080NT lethal	uPA surface inh
CC(=O)Nc1nc(-c2ccc([N+](=O)[O-])cc2)cs1	?	?	-6%	-13	-13%	-12%
CC1CCC(N2CCN(C(=O)c3ccccc3F)CC2)CC1 (configuration not stated)	20%	-3%	2%	1	6%	6%
CCN(CC)c1ccc(/C=N/Nc2nc(C)cc(=O)[nH]2)c(O)c1	0.021µM*	0.021µM*	?	91	-17%	-22%
N#Cc1ccccc1Cn1c(=O)n(Cc2ccc(C(=O)NC3CCN(Cc4ccccc4)CC3)cc2)c(=O)c2ccccc21	2%	7%	nt	nt	nt	nt
COc1ccc(C(=O)Cn2c(Br)nc3c2c(=O)n(C)c(=O)n3C)cc1	13µM*	23µM*	-22%	1	-17%[9.24 µM]	nt
Cc1ccc(Cl)cc1NC(=O)C(C)n1nc(-c2ccccc2)ccc1=O (configuration not stated)	?	-20%	nt	nt	nt	nt
CC1CCC2(CC1)NC(=O)N(CC(=O)N(Cc1ccccc1)C(C)(C)C)C2=O (configuration not stated)	-21%	?	8%	5	11%	4%
Cc1ncc2c(c1CNS(=O)(=O)N(C)C)CCN(C(=O)c1ccc(F)cc1Cl)C2	1%[9.04 µM]	-13%	nt	nt	nt	nt
CC(C)C1C(=O)N(Cc2cn(CC3CCCCC3)nn2)CCS(=O)(=O)N1Cc1ccc(-c2ccc(Cl)nc2)cc1 (configuration not stated)	15µM*	10µM*	?	?	?	nt
COc1ccc(-n2c(C)nc3c(cnn3-c3ccc(C)cc3)c2=O)cc1	15µM*	?	0%	-13	-6%	0%
CCOc1ccc(-c2noc(CCC(=O)NC3CCCCC3)n2)cc1OC	2%	-13%	10%	-21	7%	8%
COCCOc1cc(NC(=O)CS(=O)(=O)CC(=O)N(C)C)c(Cl)cc1Cl	0%	-7%	7%	7	5%	6%
COc1ccc(/C=N/NC(=O)c2ccc3ccccc3c2)cc1OS(=O)(=O)c1ccc(NC(C)=O)cc1	4.6µM*	3.7µM*	?	-12	6.3µM*	?
CC1=NN(c2ccccc2)C(=O)C1c1ccccc1 (configuration not stated)	2%	-12%	-2%	-12	-5%	-6%
Cn1cc(-c2nc3cnc(N4CCNCC4)nc3n(C)c2=O)c2ccccc21	5.2µM*	5.8µM*	nt	nt	nt	nt
COc1ccccc1NC(=O)c1sc2ncn(Cc3ccccc3Cl)c(=O)c2c1C	-5%	?	nt	nt	nt	nt
CCOC(=O)c1c(C)[nH]c(C)c1S(=O)(=O)N(C)CC(=O)N1CCN(c2ccc(OC)cc2)CC1	5%	-10%	0%	7	11%	21%
CCn1ncc(Br)c1C(=O)Nc1c(C)nn(Cc2c(F)c(F)c(F)c(F)c2F)c1C	16µM*	?	-24%	i	-1%	-3%
Cc1cccc(NC(=O)/C(C#N)=C/c2ccc(Cl)cc2)n1	-13%	-16%	10%	-2	14%	-4%
COc1cccc(CNc2nc(NCC3CC3)nc3ccsc23)c1	16µM*	2.1µM*	nt	-72*	nt	nt
COc1ccc(C)cc1NC(=O)C1CCN(S(=O)(=O)c2c(C)noc2/C=C/c2ccco2)CC1	-15%	-28%	nt	nt	nt	nt
CCc1ccc(C(C)NC(=O)c2cc(C)oc2C)cc1 (configuration not stated)	21µM*	23µM*	8%	-2	-1%	-8%
O=c1cc(C(F)(F)F)[nH]c2ccc(OC(F)(F)F)cc12	21µM*	13µM*	21µM*	nt	?	-17%
CCn1c(COc2ccccc2C)nnc1SCC(=O)N1CCN(c2ccccc2)CC1	?	23µM*	-22%	-13	?	-9%
CC(C)(C)[C@H]1COC(=O)[C@@H](Cc2ccc(F)cc2)CC/C=C/C[C@@H](CC(=O)N[C@@H](CO)Cc2ccccc2)C(=O)N1	-109%	16µM*	1%	-15	0%	-14%
SMILES	DT40 TDP1 CPT	DT40 TDP1 no CPT	HT1080 IDH1KD tx	IL1B secr inh	HT1080NT lethal	uPA surface inh
Cc1ccc(CNC(=O)C2(C)CCN2C(=O)Cc2ccc(-c3ccccc3)cc2)cc1 (configuration not stated)	?	23µM*	?	-11	?	nt
CCCCCn1c(=O)c(-c2nc3ccccc3[nH]2)c(O)c2ccccc21	21µM*	9.2µM*	3%	112	-18%	1%
CCCc1nc2cccnc2n1C1CCN(C(=O)CC2NC(=O)c3ccccc32)CC1 (configuration not stated)	0%	-13%	nt	nt	nt	nt
O=C(Nc1cccc(Cl)c1)N1CCN2C(=O)c3ccccc3C12c1ccccc1 (configuration not stated)	?	18µM*	?	-58*	?	6%
CN(Cc1ccco1)c1ncnc2ccc(-c3cccc(C#N)c3)cc12	23µM*	23µM*	nt	nt	nt	nt
Cc1ccc(C(C)C)c(OCCn2ccnc2C)c1	16µM*	23µM*	0%	3	-30%	1%
COc1ccccc1CN(C)CC(=O)Nc1ccc(Cl)cc1C(F)(F)F	21µM*	15µM*	-11%	-7	-14%	11%
O=C(OCc1ccccc1)N1CCN(C(c2ccnc3ccccc23)c2nnnn2-c2ccc3c(c2)OCCO3)CC1 (configuration not stated)	23µM*	8.2µM*	?	?	?	nt
O=C(Nc1c(C(=O)O)[nH]c2ccc(F)cc12)c1cccc(C(F)(F)F)c1	1%	-3%	-23%	-6	-14%	4%
Cn1c(-c2ccc3c(c2)OCO3)cnc1NCc1ccccc1	21µM*	?	?	-10	?	nt
COc1ccc(-c2nc3oc4cc(OC)ccc4c(=O)c3c(=O)n2Cc2ccco2)cc1	?	23µM*	-3%	-24	0%	0%
CC1CN(C(=O)Nc2ccc(C(=O)NCCc3ccc(Cl)cc3)cc2)c2ccccc2S1 (configuration not stated)	-20%	?	nt	nt	nt	nt
CC(C)CN(C(=O)COC(=O)c1ccccc1SCC(=O)N1CCCC1)C1CCS(=O)(=O)C1 (configuration not stated)	-11%	0%	-7%	-5	-6%	3%
C[C@@H](CO)NC(=O)c1nc[nH]c1C(=O)N[C@H](C)c1ccccc1	2%	-1%	0%	-4	5%	nt
O=C(Nc1ccccc1N1CCN(C(=O)c2ccccc2)CC1)c1cc(Br)ccc1Cl	18µM*	23µM*	-23%	-29	-15%	-10%
Cc1ccc2nc(N3CC(=O)Nc4ccccc43)nc(-c3ccccc3)c2c1	?	?	16µM*	30	18µM*	-4%
CC(CCN1CCC(CN2C(=O)C(=O)NC[C@@H]2Cc2ccccc2)CC1)c1ccccc1 (some centres not stated)	9%	0%	12%	-5	5%	11%
CCOC(=O)c1ccccc1NC(=O)c1c(F)c(F)c(F)c(F)c1F	?	-5%	6%	-69*	4%	-8%

Screens: PubChem BioAssay, National Center for Advancing Translational Sciences (NCATS)
